PubChem BioAssay (NCI)
Compounds without any hit were thinned out: in the full panel of roughly 83,000, 20% have a hit.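 48-hour exposure, single concentration, 96-well plates; percent growth endpoint where 0 means no net growth. Active: below 10.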 Values without a mark were called inactive. Activity calls are given as the source filed them.

Assays:
Test in all cases: NCI-60 one-dose screen, 48 h (100 = growth as untreated, 0 = no growth, -100 = all killed)
Conditions in all cases: 10 µM unless noted
DU-145 prostate = test system: DU-145 prostate
K-562 leukemia = test system: K-562 leukemia
MALME-3M melanoma = test system: MALME-3M melanoma
MDA-MB-231 breast = test system: MDA-MB-231 breast
RXF 393 renal = test system: RXF 393 renal
SF-268 CNS = test system: SF-268 CNS
SF-295 CNS = test system: SF-295 CNS
SF-539 CNS = test system: SF-539 CNS
UACC-257 melanoma = test system: UACC-257 melanoma
M14 melanoma = test system: M14 melanoma

Row | Compound | growth (DU-145 prostate) | growth (K-562 leukemia) | growth (MALME-3M melanoma) | growth (MDA-MB-231 breast) | growth (RXF 393 renal) | growth (SF-268 CNS) | growth (SF-295 CNS) | growth (SF-539 CNS) | growth (UACC-257 melanoma) | growth (M14 melanoma)
1 | COc1ccc(NC2=C(I)C(=O)c3ncccc3C2=O)cc1 | -84.2% (active) | 2.18% (active) | -98.2% (active) | -11.8% (active) | 33% | 14.7% | 8.7% (active) | -30% (active) | 15.9% | -65.7% (active)
2 | CC(=O)c1c(C)nc2ccccc2c1/C=C/c1ccc(F)cc1 | 96.1% | 60.2% | 123% | 93.8% | 92.7% | 90.6% | 84% | 90.4% | 95.2% | 107%
3 | c1ccc(-c2oc(-c3ccccc3)c(CN3CCCCC3)c2CN2CCCCC2)cc1 | 57.7% | 7.49% (active) | -12.5% (active) | 29.6% | 2.14% (active) | 57.9% | 37.3% | 46.7% | 15.8% | 1.67% (active)
4 | CCCCNC(=O)Oc1ccc(/C(=C(/C)Cc2ccc(OC)cc2)c2ccc(OCCN3CCCC3)cc2)cc1 | 80.1% | -27.8% (active) | 58.8% | 69% | 57% | 71.8% | 69.7% | 86.1% | 43.1% | -64.6% (active)
5 | CCNCCNc1cc(C2CCCCC2)c(C#N)c2nc3ccccc3n12 | 32.6% | -38.8% (active) | -72.4% (active) | -48.7% (active) | -81.1% (active) | 22.3% | -53.5% (active) | -88.8% (active) | -67.2% (active) | -66% (active)
6 | Cn1cc(-c2csc(-c3c[nH]c4ccccc34)n2)c2cnccc21 | 20.9% | -28.1% (active) | -79% (active) | -37.4% (active) | -84% (active) | 54.6% | -69.7% (active) | -88.4% (active) | 90.9% | -80.2% (active)
7 | Cn1cc(C(=O)c2nc(-c3c[nH]c4ccccc34)no2)c2cc(F)ccc21 | 72.5% | 16.7% | 37.3% | 57.1% | 89.9% | 54.9% | 20.7% | 30% | 51.2% | 33%
8 | Cc1ccc(CNc2ccc3nc(CCC4CCCCC4)[nH]c3c2)cc1 | 71.8% | 5.06% (active) | 22.4% | 53.1% | 36.2% | 71.2% | 61.1% | 64.6% | 66.8% | 37.4%
9 | CCNCCNc1cc(-c2ccc(C(F)(F)F)cc2)c(C#N)c2nc3ccccc3n12 | -95.1% (active) | -50.9% (active) | -78.1% (active) | -79.8% (active) | -93.9% (active) | -75.3% (active) | -72.5% (active) | -88% (active) | -80.2% (active) | -82.5% (active)
10 | Nc1n[nH]c2cccc(C#Cc3cccc(NC(=O)c4cc(F)cc(C(F)(F)F)c4)c3)c12 | 97.9% | 9.27% (active) | 53% | 48.1% | 62.8% | 73.6% | 81.3% | 44% | 88.5% | 41.9%
11 | COc1cc2ncnc(Nc3ccc(F)c(Cl)c3)c2cc1OCC(=O)N1CCN(c2ccccc2)CC1 | 62.9% | 85.2% | 96.3% | 90.5% | 81.2% | 82.6% | 93.4% | 104% | 107% | 99.4%
12 | Cc1cc(S(=O)(=O)/N=C(\N)n2nc(C)c(C)c2C)c(SCc2ccccc2)cc1Cl | 98.1% | 30.9% | 94.1% | 89.6% | 72.9% | 86.6% | 54.3% | 98.8% | 73.4% | 74.6%
13 | COc1ccc(Cc2cnc(NC(=O)c3cc(C)oc3C)s2)cc1 | 40.7% | 11.4% | 52.5% | 63.6% | 16.4% | 53.3% | 39.4% | 32.5% | 57.3% | 18.9%
14 | Clc1ccc(/C=N\N=C\c2ccc(Cl)c(Cl)c2)cc1Cl | 3.88% (active) | 88.8% | 125% | 80.6% | 79.3% | 91.9% | 81.1% | 102% | 106% | 88.6%
15 | COc1ccc(/C=C/C(=O)c2cccc(OCCCCOc3cccc(C(=O)/C=C/c4ccc(OC)c(OC)c4)c3)c2)cc1OC | 83.3% | 50.7% | 77.7% | 87.7% | 79.1% | 76.2% | 47% | 87.7% | 57.1% | 78.6%
16 | O=C(CSc1oc(-c2ccccc2)nc1S(=O)(=O)c1ccccc1)Nc1ccc(F)cc1 | 110% | 75.4% | 56.4% | 75.6% | 90.5% | 85.7% | 73.4% | 65.6% | 92.5% | 90.2%
17 | Nc1nc(-c2ccc(Cl)cc2)nc2c1sc(=S)n2-c1ccccc1 | 56.1% | 41.1% | -15.9% (active) | 34.7% | -2.61% (active) | 40.7% | 16.4% | -20.7% (active) | 59.9% | 68.1%
18 | Nc1ncnc2c1C(c1ccc(Br)cc1)c1sc3c(F)cccc3c1O2 (stereo not given) | 102% | 99.1% | 127% | 79.7% | 104% | 98.9% | 102% | 102% | 114% | 103%
19 | O=C(O)CCCN1C(=O)/C(=C/c2cn(-c3ccccc3)nc2-c2ccc([N+](=O)[O-])cc2)SC1=S | 58.5% | 56.5% | 52.1% | 85.5% | 86.7% | 52.8% | 34.8% | 55.5% | 84.6% | -8.74% (active)
20 | COc1ccc(-c2ccc(=O)oc2-c2cc(OC)c(OC)c(OC)c2)cc1O | -53.4% (active) | -25.7% (active) | 54.1% | 15.9% | 3.35% (active) | 5.78% (active) | -21.7% (active) | -19.2% (active) | 25.1% | -32.6% (active)
21 | CCN(CC)CCCCCNc1cc(OC(=O)c2ccc(Cl)cc2)cc2cccnc12 | 114% | 75.3% | 61% | 85.8% | 98.9% | 114% | 120% | 104% | 95.9% | 102%
22 | O=C(c1ccncc1)N1N=C(c2ccc(Cl)cc2)C[C@H]1c1cn(-c2ccccc2)nc1-c1ccccc1 | 99.8% | 90.5% | 108% | 69.6% | 87.6% | 89.4% | 78.8% | 81.2% | 89.6% | 107%
23 | O=C(O)c1cn(C2CC2)c2cc(N3CCN(Cc4ccc5ccccc5c4O)CC3)c(F)cc2c1=O | 11.2% | 62% | 13.9% | 48.4% | -23.2% (active) | 57.1% | 44.2% | -4.68% (active) | 38.5% | 48%
24 | COc1ccc(C(=O)C/C(=C\c2ccc(Cl)cc2)C(=O)NCc2ccccc2)cc1 | 103% | 62.4% | 79.8% | 81.3% | 91.6% | 86.3% | 101% | 94.4% | 70.7% | 94.8%
25 | CSc1nc(N)c(NS(=O)(=O)c2ccc(C(C)=O)cc2)c(=O)[nH]1 | 110% | 96% | 100% | 104% | 96.9% | 99.9% | 97.3% | 112% | 105% | 89.3%
26 | CCSC(SCC)c1ccc(Cl)cc1 | 107% | 118% | 102% | 107% | 114% | 100% | 87.1% | 107% | 99.4% | 110%
27 | CCn1cc(C(=O)NNC(=S)Nc2ccc(C)cc2)c(=O)c2ccc(C)nc21 | 108% | 99% | 103% | 93.5% | 104% | 103% | 102% | 102% | 94% | 113%
